In all, about 5,500 compounds went through this assay and about 2,000 (36%) were called active. About 18% were inconclusive and are not listed. Rule as the data show it: active = normalized growth mostly below about 0.91 (no sharp cut-off); inconclusive = no clear call, values can overlap the other calls; inactive = mostly above about 0.92. The list shows a part of the results.
Assay: chemical genetic growth profiling, strain panel (AID 1159580);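 also: tested at 20 µM; growth read once vehicle control cultures reached saturation at 30 °C; 1 = growth at the plate median or of vehicle wells; lower values mean less growth of the strain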
Conditions: growth OD

Measured: normalized growth

Cc1ccc(Cl)c(Nc2ccccc2C(=O)O)c1Cl
inactive: S. cerevisiae deletion strains, locus YJR066W, strain TOR1, active compounds read low 0.963 | S. cerevisiae deletion strains, locus YKL009W, strain mrt4, active compounds read low 0.97 | S. cerevisiae deletion strains, locus YKL068W, active compounds read low 0.975 | S. cerevisiae deletion strains, locus YKL085W, strain MDH1 (second series), active compounds read low 0.957 | S. cerevisiae deletion strains, locus YKL085W, strain MDH1, active compounds read low 0.957 | S. cerevisiae deletion strains, locus YLR058C, strain SHM2, active compounds read low 0.895 | S. cerevisiae deletion strains, locus YLR113W, strain HOG1, active compounds read low 1.02 | S. cerevisiae deletion strains, locus YLR357W, strain rsc2, active compounds read low 0.994 | S. cerevisiae deletion strains, locus YMR307W, strain GAS1, active compounds read low 0.638 | S. cerevisiae deletion strains, locus YNL067W, strain RPL9B, active compounds read low 0.92 | S. cerevisiae deletion strains, locus YNL153C, strain GIM3, active compounds read low 0.898 | S. cerevisiae deletion strains, locus YNL183C, strain NPR1, active compounds read low 0.992 | S. cerevisiae deletion strains, locus YNL233W, strain BNI4, active compounds read low 0.913 | S. cerevisiae deletion strains, locus YNL248C, strain rpa49, active compounds read low 0.931 | S. cerevisiae deletion strains, locus YNL250W, strain rad50, active compounds read low 0.993 | S. cerevisiae deletion strains, locus YNL271C, strain bni1, active compounds read low 0.955 | S. cerevisiae deletion strains, locus YNL298W, strain CLA4, active compounds read low 0.932 | S. cerevisiae deletion strains, locus YOL006C, strain TOP1, active compounds read low 0.697 | S. cerevisiae deletion strains, locus YOL012C, strain htz1 0.653 | S. cerevisiae deletion strains, locus YOR001W, strain rrp6, active compounds read low 0.95 | S. cerevisiae deletion strains, locus YOR080W, strain dia2, active compounds read low 0.914 | S. cerevisiae deletion strains, locus YOR083W, strain WHI5 (second series), active compounds read low 0.971 | S. cerevisiae deletion strains, locus YOR136W, strain idh2, active compounds read low 0.953 | S. cerevisiae deletion strains, locus YOR231W, strain MKK1, active compounds read low 1.01 | S. cerevisiae deletion strains, locus YPL106C, strain sse1, active compounds read low 1.04 | S. cerevisiae deletion strains, locus YPL256C, strain CLN2, active compounds read low 0.996 | S. cerevisiae deletion strains, locus YPR141C, strain kar3, active compounds read low 0.963
active: S. cerevisiae deletion strains, locus YJR075W, strain HOC1, active compounds read low 0.877 | S. cerevisiae deletion strains, locus YKL160W, strain elf1, active compounds read low 0.824 | S. cerevisiae deletion strains, locus YKR001C, strain vps1, active compounds read low 0.581 | S. cerevisiae deletion strains, locus YKR026C, strain gcn3, active compounds read low 0.893 | S. cerevisiae deletion strains, locus YKR091W, strain srl3, active compounds read low 0.879 | S. cerevisiae deletion strains, locus YLL001W, strain dnm1, active compounds read low 0.815 | S. cerevisiae deletion strains, locus YLL026W, active compounds read low 0.893 | S. cerevisiae deletion strains, locus YLL041C, strain sdh2, active compounds read low 0.886 | S. cerevisiae deletion strains, locus YLR027C, strain aat2, active compounds read low 0.907 | S. cerevisiae deletion strains, locus YLR039C, strain RIC1, active compounds read low 0.399 | S. cerevisiae deletion strains, locus YLR102C, strain apc9, active compounds read low 0.887 | S. cerevisiae deletion strains, locus YLR221C, strain rsa3, active compounds read low 0.809 | S. cerevisiae deletion strains, locus YLR258W, strain gsy2, active compounds read low 0.852 | S. cerevisiae deletion strains, locus YLR262C, strain YPT6 (second series), active compounds read low 0.499 | S. cerevisiae deletion strains, locus YLR262C, strain YPT6, active compounds read low 0.492 | S. cerevisiae deletion strains, locus YLR268W, strain sec22, active compounds read low 0.77 | S. cerevisiae deletion strains, locus YLR320W, strain mms22, active compounds read low 0.659 | S. cerevisiae deletion strains, locus YLR330W, strain CHS5, active compounds read low 0.893 | S. cerevisiae deletion strains, locus YLR342W, strain FKS1 (second series), active compounds read low 0.789 | S. cerevisiae deletion strains, locus YLR342W, strain FKS1, active compounds read low 0.857 | S. cerevisiae deletion strains, locus YLR370C, strain arc18, active compounds read low 0.83 | S. cerevisiae deletion strains, locus YLR371W, strain rom2, active compounds read low 0.894 | S. cerevisiae deletion strains, locus YLR384C, strain iki3, active compounds read low 0.893 | S. cerevisiae deletion strains, locus YLR418C, strain cdc73, active compounds read low 0.649 | S. cerevisiae deletion strains, locus YML016C, strain PPZ1, active compounds read low 0.894 | S. cerevisiae deletion strains, locus YML032C, strain rad52, active compounds read low 0.862 | S. cerevisiae deletion strains, locus YML120C, strain ndi1, active compounds read low 0.795 | S. cerevisiae deletion strains, locus YML124C, strain tub3, active compounds read low 0.888 | S. cerevisiae deletion strains, locus YMR058W, strain fet3, active compounds read low 0.866 | S. cerevisiae deletion strains, locus YMR078C, strain ctf18, active compounds read low 0.896 | S. cerevisiae deletion strains, locus YMR125W, strain sto1, active compounds read low 0.854 | S. cerevisiae deletion strains, locus YMR129W, active compounds read low 0.889 | S. cerevisiae deletion strains, locus YMR205C, strain PFK2, active compounds read low 0.737 | S. cerevisiae deletion strains, locus YMR223W, strain ubp8, active compounds read low 0.82 | S. cerevisiae deletion strains, locus YMR231W, strain pep5, active compounds read low 0.843 | S. cerevisiae deletion strains, locus YMR263W, strain SAP30, active compounds read low 0.873 | S. cerevisiae deletion strains, locus YNL071W, strain lat1, active compounds read low 0.702 | S. cerevisiae deletion strains, locus YNL175C, strain NOP13, active compounds read low 0.907 | S. cerevisiae deletion strains, locus YNL197C, strain WHI3, active compounds read low 0.893 | S. cerevisiae deletion strains, locus YNL209W, strain ssb2, active compounds read low 0.917 | S. cerevisiae deletion strains, locus YNL224C, strain SQS1, active compounds read low 0.915 | S. cerevisiae deletion strains, locus YNL307C, strain MCK1, active compounds read low 0.645 | S. cerevisiae deletion strains, locus YNL322C, strain KRE1 (second series), active compounds read low 0.903 | S. cerevisiae deletion strains, locus YNL322C, strain KRE1, active compounds read low 0.893 | S. cerevisiae deletion strains, locus YNR049C, strain mso1, active compounds read low 0.885 | S. cerevisiae deletion strains, locus YNR052C, strain pop2, active compounds read low 0.835 | S. cerevisiae deletion strains, locus YOL147C, strain pex11, active compounds read low 0.868 | S. cerevisiae deletion strains, locus YOR061W, strain CKA2, active compounds read low 0.882 | S. cerevisiae deletion strains, locus YOR069W, strain VPS5, active compounds read low 0.891 | S. cerevisiae deletion strains, locus YOR070C, strain gyp1, active compounds read low 0.864 | S. cerevisiae deletion strains, locus YOR083W, strain WHI5, active compounds read low 0.868 | S. cerevisiae deletion strains, locus YOR106W, strain vam3, active compounds read low 0.85 | S. cerevisiae deletion strains, locus YOR144C, strain elg1, active compounds read low 0.898 | S. cerevisiae deletion strains, locus YOR184W, strain ser1, active compounds read low 0.621 | S. cerevisiae deletion strains, locus YOR265W, strain rbl2, active compounds read low 0.892 | S. cerevisiae deletion strains, locus YOR270C, strain vph1, active compounds read low 0.617 | S. cerevisiae deletion strains, locus YOR290C, strain snf2, active compounds read low 0.746 | S. cerevisiae deletion strains, locus YOR316C, strain cot1, active compounds read low 0.881 | S. cerevisiae deletion strains, locus YPL051W, strain arl3, active compounds read low 0.771 | S. cerevisiae deletion strains, locus YPL078C, strain atp4, active compounds read low 0.774 | S. cerevisiae deletion strains, locus YPL240C, strain hsp82, active compounds read low 0.879 | S. cerevisiae deletion strains, locus YPL241C, strain CIN2, active compounds read low 0.943 | S. cerevisiae deletion strains, locus YPR119W, strain clb2, active compounds read low 0.87 | S. cerevisiae deletion strains, locus YPR163C, strain tif3, active compounds read low 0.903 | S. cerevisiae deletion strains, locus YPR167C, strain met16, active compounds read low 0.882 | S. cerevisiae deletion strains, strain wtn01, active compounds read low 0.859 | S. cerevisiae strains, strain wild type, active compounds read low 0.888

— PubChem BioAssay AID1159580 (chemical genetic matrix, 2015)
